Source: PubChem (National Center for Advancing Translational Sciences (NCATS))
Compounds with a hit are over-represented: about 2.9% of the library has one in this group of screens.
DRD3 agonist: D3 dopamine receptor (human) agonism; P35462; D3R DiscoveRx beta-arrestin cells, luminescence, 90 min; max activation, %; actives 0.58% (n = 410,000); AID 652048; in the data active means max activation above about 30%; further: 0% is about no effect
Target sequence (P35462 whole entry, looked up): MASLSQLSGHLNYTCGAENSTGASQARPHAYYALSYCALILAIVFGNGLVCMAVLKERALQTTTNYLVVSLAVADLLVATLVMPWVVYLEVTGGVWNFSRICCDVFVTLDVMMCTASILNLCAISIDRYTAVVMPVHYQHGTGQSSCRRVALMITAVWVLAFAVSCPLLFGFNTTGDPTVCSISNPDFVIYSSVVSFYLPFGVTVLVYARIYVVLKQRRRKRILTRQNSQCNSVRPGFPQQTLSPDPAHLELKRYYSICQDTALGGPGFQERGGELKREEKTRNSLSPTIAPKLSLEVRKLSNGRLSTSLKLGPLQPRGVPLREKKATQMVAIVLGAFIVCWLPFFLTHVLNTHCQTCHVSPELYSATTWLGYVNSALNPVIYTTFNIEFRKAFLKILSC
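Agonist-mode cell screen: cells plated at 1500/well and incubated overnight at 37 °C, then exposed to library compounds for 90 min at 37 °C. Detection reagent was added for 30–60 min at room temperature, and luminescence was read.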
a7 integrin act: integrin-mediated muscular dystrophy alleviation activation; alpha7betagal myoblasts, beta-gal FDG fluorescence, 48 h; Potency, µM (series often up to 38.3 µM), for inactives: at the highest dose activation, most hits filed as activators; actives 0.064% (n = 350,000); AID 624291; active means well fitted activation curve with a large enough effect;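 further: potency means the concentration at half of the fitted maximal effect; 100% = response of the positive control SU9516; nearly all actives have a fitted effect of over 60% in size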
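Alpha7betagal+/- myoblasts (passage 13) were plated 16-24 hr, then exposed to compounds (1:260 dilution of DMSO stock) for 48 hours at 37C. After MPER lysis, β-galactosidase reporter activity was read as FDG fluorescence (ex 480/em 540) after 30 minutes.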
D3 antag: D3 dopamine receptor (human) antagonism | D3R cells, DiscoveRx beta-arrestin luminescence, antagonist mode; stronger effect = lower value | actives 2.5% (n = 360,000) | max response, negative = inhibition, % | P35462; in the data active means max response below about -50%; further: on the % scale 0 is the no-effect control and ±100 the full control effect
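Cells plated overnight at 1500 cells/well, then exposed to library compounds with dopamine controls for 90 minutes at 37 degrees C. DiscoveRx reagent added for 30–60 minutes at room temperature; luminescence read, quantitative HTS format.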
* = called active by the depositor; ? = inconclusive; nt = not tested or not shown; [ ] = another dose, or the depositor's remark.

SMILES	DRD3 agonist	a7 integrin act	D3 antag
CCOC(=O)c1c(/N=C/c2ccc(OC)cc2O)sc2c1CCN(C)C2	-16	25%	-20
O=[N+]([O-])c1ccc(-c2c(O)c3ccccc3c3nc4ccccc4nc23)cc1	2	-3%	19
O=C(O)/C=C\C(=O)Nc1ccc(N2CCN(c3ccc(Cl)c(Cl)c3)CC2)cc1	-3	3%	-14
O=C(CCCCCn1c(=S)[nH]c2ccc(N3CCOCC3)cc2c1=O)NC1CCN(Cc2ccccc2)CC1	-15	-4%	-17
COc1ccc(NC(=O)CN(C)C(=O)C2=COCCO2)cc1	1	12%	-59*
CCC(C)NC(=O)c1cc2cc3ccc(OC)cc3nc2s1 (centres undefined)	-5	23%	10
COc1ccc(/C=C(\C#N)C(=O)NCC2CCCO2)cc1OC (centres undefined)	-1	-26%	13
COc1ccc(C(=O)CN2C(=O)NC3(CCCc4ccccc43)C2=O)cc1 (centres undefined)	-23	-1%	-18
CNc1c(C(=O)O)ccc2c1C(=O)c1ccccc1C2=O	-45	13%	-74*
O=c1c(CN2CCN(c3ccccn3)CC2)coc2ccccc12	8	8%	-21
CCN(CC)CCn1c(NCc2cccc(OC)c2)nc2ccccc21	-7	-10%	-86*
CCC(=O)Oc1ccc(C/C(=N\O)c2ccc(O)cc2O)o1	56*	-54%	92
O=C(/C=C/c1cccnc1)c1ccc([N+](=O)[O-])cc1	0	6%	-13
Cc1cc(Cl)c(OCCCCN2CCOCC2)c(Br)c1	-5	8%	4
N#CC(c1ccccc1)c1ccc2c(C(F)(F)F)cc(C(F)(F)F)nc2n1 (centres undefined)	0	-63%	-80*
O=C(Cn1ncc2c(=O)oc3ccccc3c21)NCCN1CCN(c2ccccc2F)CC1	-9	10%	?
CN(c1ccccc1C(=O)NC1CC2CCC1C2)S(=O)(=O)c1ccccc1 (centres undefined)	-3	15%	0
O=C(CSCc1ccc(Cl)cc1)Nc1ccc(Br)cc1C(=O)O	5	-23%	1
C=CCN(C(=O)C1CC(=O)N(C2CCCC2)C1)c1nc(-c2ccc(S(C)(=O)=O)cc2)cs1 (centres undefined)	15	0%	100
CCC(C)NC(=O)c1ccc2c(c1)N(Cc1ccccc1F)C(=O)c1ccccc1S2=O (centres undefined)	-2	nt	nt
c1ccc(N2CCN(CCc3nnc4n3CCCCC4)CC2)cc1	-9	1%	-8
COc1cc(/C=N\Nc2ccc([N+](=O)[O-])cc2)ccc1OCC(=O)Nc1ccc(C)c(C)c1	-2	-40%	-3
COc1cc(/C=C(\C#N)C(=O)NCc2cccs2)ccc1O	-3	15%	1
Clc1cc2cccnc2c2ccccc12	-3	26%	-24
COc1ccccc1NS(=O)(=O)c1ccc2c(c1)OCCO2	-6	?	-11
SMILES	DRD3 agonist	a7 integrin act	D3 antag
CC(=O)c1cccc(OCC(O)CNCC2COc3ccccc3O2)c1 (centres undefined)	37*	-4%	-51*
Cc1ccc(Oc2ncc(CN3CCOCC3)s2)cc1	0	2%	-29
O=C1c2cc(S(=O)(=O)NCCCO)ccc2-c2ccc(S(=O)(=O)NCCCO)cc21	2	3%	-51*
Cc1ccc(NC(=O)Cn2ccn(-c3ccccc3)c(=O)c2=O)cc1	1	nt	nt
CC(=O)C1=C(c2ccc(Br)cc2)C(=O)c2ccccc2C1=O	-13	-56%	-87*
CN(C)CCC=C1c2ccccc2C=Cc2ccccc21	-95	nt	-120*
O=S(=O)(NCCc1csc(-c2cccnc2)n1)c1cccc(F)c1	6	11%	4
COc1ccc(C(=O)N2CCC(N3CCN(c4ccccc4)CC3)CC2)cc1	1	-24%	-19
C=C[C@]1(C)C=C2C(=O)[C@@]3(O)OC(=O)[C@@]4(CCCC(C)(C)[C@H]34)[C@@]2(O)CC1	-9	nt	-58*
CCN(CC)CCNC(=O)c1ccc(Sc2ccc(C)cc2)c(NC(C)=O)c1	-16	-44%	-88*
Cn1c(SCC(=O)N2CCN(C(=O)c3ccco3)CC2)nnc1-c1ccc(NS(C)(=O)=O)cc1	-5	12%	9
NC(=O)CC(NC(=O)Cc1ccc(Br)cc1)c1ccc(N2CCC(Br)CC2)c([N+](=O)[O-])c1 (centres undefined)	-24	-24%	-28
Cc1cc(C)c2c(-n3cccc3)c(C(=O)NNS(=O)(=O)c3ccccc3)sc2n1	-2	3%	-55*
O=C(Nc1ccccc1N1CCCC1)c1ccc([N+](=O)[O-])o1	-4	-55%	-14
CCN1CCN(c2ncc(C(=O)Nc3cc(Cl)ccc3OC)c3ccccc23)CC1	-9	-54%	7
C[C@H](CO)N1C[C@H](C)[C@@H](CN(C)S(=O)(=O)c2ccccc2)Oc2c(NC(=O)CCC(F)(F)F)cccc2C1=O	5	-9%	2
O=C(Nc1ccncc1)Nc1ccccc1Cl	-4	0%	-6
